Test results published in the supplement of paper PMC4466140.

How the values were obtained:
Assay in all cases: SPOT peptide array binding signal intensity (averaged, normalized) (arbitrary units (background-subtracted, floor 0; scale differs between SH3 domains)); higher = stronger binding of the SH3 domain to the peptide
AgAbp1 = molecular target: AgAbp1
In short: (§1)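 Peptides were synthetic 15-mers on cellulose membranes, with every cysteine replaced by serine. They were incubated overnight at 4°C with GST-SH3 domains from four yeast species at 10 μg/ml in TBS-based blocking buffer. Binding signal, the replicate-averaged normalized and background-subtracted spot intensity, is in arbitrary units that differ between domains.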

AgBbc1 = molecular target: AgBbc1
In short: as §1

AgBem1-D1 = molecular target: AgBem1-D1
In short: as §1

AgBzz1-D1 = molecular target: AgBzz1-D1
In short: as §1

AgBzz1-D2 = molecular target: AgBzz1-D2
In short: as §1

AgCyk3 = molecular target: AgCyk3
In short: as §1

AgFus1 = molecular target: AgFus1
In short: as §1

AgHof1 = molecular target: AgHof1
In short: as §1

AgHse1 = molecular target: AgHse1
In short: as §1

AgLsb1 = molecular target: AgLsb1
In short: as §1

AgLsb4 = molecular target: AgLsb4
In short: as §1

AgMyo5 = molecular target: AgMyo5
In short: as §1

AgNbp2 = molecular target: AgNbp2
In short: as §1

AgRvs167 = molecular target: AgRvs167
In short: as §1

AgSho1 = molecular target: AgSho1
In short: as §1

AgSla1-D1-D2 = molecular target: AgSla1-D1-D2
In short: as §1

AgSla1-D3 = molecular target: AgSla1-D3
In short: as §1

CaAbp1-D1 = molecular target: CaAbp1-D1
In short: as §1

CaAbp1-D2 = molecular target: CaAbp1-D2
In short: as §1

CaBbc1 = molecular target: CaBbc1
In short: as §1

CaBem1-D1 = molecular target: CaBem1-D1
In short: as §1

CaBzz1-D1 = molecular target: CaBzz1-D1
In short: as §1

CaBzz1-D2 = molecular target: CaBzz1-D2
In short: as §1

CaCyk3 = molecular target: CaCyk3
In short: as §1

CaFus1 = molecular target: CaFus1
In short: as §1

CaHof1 = molecular target: CaHof1
In short: as §1

CaHse1 = molecular target: CaHse1
In short: as §1

CaLsb1 = molecular target: CaLsb1
In short: as §1

CaLsb4 = molecular target: CaLsb4
In short: as §1

CaMyo5 = molecular target: CaMyo5
In short: as §1

CaNbp2 = molecular target: CaNbp2
In short: as §1

CaRvs167 = molecular target: CaRvs167
In short: as §1

CaRvs167-3 = molecular target: CaRvs167-3
In short: as §1

CaSho1 = molecular target: CaSho1
In short: as §1

CaSla1-D1-D2 = molecular target: CaSla1-D1-D2
In short: as §1

CaSla1-D3 = molecular target: CaSla1-D3
In short: as §1

ScAbp1 = molecular target: ScAbp1
In short: as §1

ScBbc1 = molecular target: ScBbc1
In short: as §1

ScBem1-D1 = molecular target: ScBem1-D1
In short: as §1

ScBzz1-D1 = molecular target: ScBzz1-D1
In short: as §1

ScBzz1-D2 = molecular target: ScBzz1-D2
In short: as §1

ScCyk3 = molecular target: ScCyk3
In short: as §1

ScFus1 = molecular target: ScFus1
In short: as §1

ScHof1 = molecular target: ScHof1
In short: as §1

ScHse1 = molecular target: ScHse1
In short: as §1

ScLsb1 = molecular target: ScLsb1
In short: as §1

ScLsb2 = molecular target: ScLsb2
In short: as §1

ScLsb3 = molecular target: ScLsb3
In short: as §1

ScLsb4 = molecular target: ScLsb4
In short: as §1

ScMyo3 = molecular target: ScMyo3
In short: as §1

ScMyo5 = molecular target: ScMyo5
In short: as §1

ScNbp2 = molecular target: ScNbp2
In short: as §1

ScPex13 = molecular target: ScPex13
In short: as §1

ScRvs167 = molecular target: ScRvs167
In short: as §1

ScSho1 = molecular target: ScSho1
In short: as §1

ScSla1-D1-D2 = molecular target: ScSla1-D1-D2
In short: as §1

ScSla1-D3 = molecular target: ScSla1-D3
In short: as §1

SpAbp1-D1 = molecular target: SpAbp1-D1
In short: as §1

SpBbc1 = molecular target: SpBbc1
In short: as §1

SpBzz1-D1 = molecular target: SpBzz1-D1
In short: as §1

SpBzz1-D2 = molecular target: SpBzz1-D2
In short: as §1

SpCyk3 = molecular target: SpCyk3
In short: as §1

SpHof1 = molecular target: SpHof1
In short: as §1

SpHof1-2 = molecular target: SpHof1-2
In short: as §1

SpHof1-3 = molecular target: SpHof1-3
In short: as §1

SpHse1 = molecular target: SpHse1
In short: as §1

SpLsb1 = molecular target: SpLsb1
In short: as §1

SpLsb4 = molecular target: SpLsb4
In short: as §1

SpMyo1 = molecular target: SpMyo1
In short: as §1

SpNbp2 = molecular target: SpNbp2
In short: as §1

SpPex13 = molecular target: SpPex13
In short: as §1

SpRvs167 = molecular target: SpRvs167
In short: as §1

SpSla1-D1-D2 = molecular target: SpSla1-D1-D2
In short: as §1

SpSla1-D3 = molecular target: SpSla1-D3
In short: as §1

B1: unnamed (peptide)
chain: PLRRTVMSLPGNHDI
- SPOT peptide array binding signal intensity (AgAbp1): 206
- SPOT peptide array binding signal intensity (AgBbc1): 19.6
- SPOT peptide array binding signal intensity (AgBem1-D1): 302
- SPOT peptide array binding signal intensity (AgBzz1-D1): 9.5
- SPOT peptide array binding signal intensity (AgBzz1-D2): 4.75
- SPOT peptide array binding signal intensity (AgCyk3): ≤ 0
- SPOT peptide array binding signal intensity (AgFus1): 598
- SPOT peptide array binding signal intensity (AgHof1): 6.25
- SPOT peptide array binding signal intensity (AgHse1): 302
- SPOT peptide array binding signal intensity (AgLsb1): 29.5
- SPOT peptide array binding signal intensity (AgLsb4): 4.5
- SPOT peptide array binding signal intensity (AgMyo5): 3
- SPOT peptide array binding signal intensity (AgNbp2): 396
- SPOT peptide array binding signal intensity (AgRvs167): 3.83
- SPOT peptide array binding signal intensity (AgSho1): 453
- SPOT peptide array binding signal intensity (AgSla1-D1-D2): 24.2
- SPOT peptide array binding signal intensity (AgSla1-D3): 6
- SPOT peptide array binding signal intensity (CaAbp1-D1): 776
- SPOT peptide array binding signal intensity (CaAbp1-D2): 1280
- SPOT peptide array binding signal intensity (CaBbc1): 154
- SPOT peptide array binding signal intensity (CaBem1-D1): 200
- SPOT peptide array binding signal intensity (CaBzz1-D1): 172
- SPOT peptide array binding signal intensity (CaBzz1-D2): 62.4
- SPOT peptide array binding signal intensity (CaCyk3): 17
- SPOT peptide array binding signal intensity (CaFus1): 1290
- SPOT peptide array binding signal intensity (CaHof1): 0.375
- SPOT peptide array binding signal intensity (CaHse1): 106
- SPOT peptide array binding signal intensity (CaLsb1): 0.5
- SPOT peptide array binding signal intensity (CaLsb4): 493
- SPOT peptide array binding signal intensity (CaMyo5): 19.6
- SPOT peptide array binding signal intensity (CaNbp2): 1640
- SPOT peptide array binding signal intensity (CaRvs167): 110
- SPOT peptide array binding signal intensity (CaRvs167-3): 20
- SPOT peptide array binding signal intensity (CaSho1): 837
- SPOT peptide array binding signal intensity (CaSla1-D1-D2): 247
- SPOT peptide array binding signal intensity (CaSla1-D3): 60.2
- SPOT peptide array binding signal intensity (ScAbp1): 205
- SPOT peptide array binding signal intensity (ScBbc1): 13
- SPOT peptide array binding signal intensity (ScBem1-D1): 1.5
- SPOT peptide array binding signal intensity (ScBzz1-D1): 4.75
- SPOT peptide array binding signal intensity (ScBzz1-D2): 5.75
- SPOT peptide array binding signal intensity (ScCyk3): 15
- SPOT peptide array binding signal intensity (ScFus1): 407
- SPOT peptide array binding signal intensity (ScHof1): ≤ 0
- SPOT peptide array binding signal intensity (ScHse1): 288
- SPOT peptide array binding signal intensity (ScLsb1): 14.5
- SPOT peptide array binding signal intensity (ScLsb2): ≤ 0
- SPOT peptide array binding signal intensity (ScLsb3): 52
- SPOT peptide array binding signal intensity (ScLsb4): 60
- SPOT peptide array binding signal intensity (ScMyo3): ≤ 0
- SPOT peptide array binding signal intensity (ScMyo5): ≤ 0
- SPOT peptide array binding signal intensity (ScNbp2): 584
- SPOT peptide array binding signal intensity (ScPex13): 177
- SPOT peptide array binding signal intensity (ScRvs167): 51.9
- SPOT peptide array binding signal intensity (ScSho1): 909
- SPOT peptide array binding signal intensity (ScSla1-D1-D2): 305
- SPOT peptide array binding signal intensity (ScSla1-D3): 404
- SPOT peptide array binding signal intensity (SpAbp1-D1): 671
- SPOT peptide array binding signal intensity (SpBbc1): 1.5
- SPOT peptide array binding signal intensity (SpBzz1-D1): 243
- SPOT peptide array binding signal intensity (SpBzz1-D2): 7.25
- SPOT peptide array binding signal intensity (SpCyk3): 0.5
- SPOT peptide array binding signal intensity (SpHof1): 10
- SPOT peptide array binding signal intensity (SpHof1-2): 24.2
- SPOT peptide array binding signal intensity (SpHof1-3): 261
- SPOT peptide array binding signal intensity (SpHse1): 788
- SPOT peptide array binding signal intensity (SpLsb1): 2.25
- SPOT peptide array binding signal intensity (SpLsb4): 258
- SPOT peptide array binding signal intensity (SpMyo1): 2.5
- SPOT peptide array binding signal intensity (SpNbp2): 392
- SPOT peptide array binding signal intensity (SpPex13): 40
- SPOT peptide array binding signal intensity (SpRvs167): 48.8
- SPOT peptide array binding signal intensity (SpSla1-D1-D2): 1.5
- SPOT peptide array binding signal intensity (SpSla1-D3): 126
